{"source": "paper PMC12136788", "binders": {"B1": {"name": "chrX:150470157:150470258:+|CDS|ENSG00000013619|unk|FALSE|unique (ssRNA)", "RNA": "GGGAGUUCUACAGUCCGACGAUCUCCAAAUGAGCUAGAUCUUGAGAAGAUACUGGGGACGAAGCCAGAAGAGCCACUGGUUUUAGAUCAUCCCCAGGCAACCCUAAGCACAACUCCCAAGCCUUCGGUUCAGAUGUCACACUUCAACAGAGGAUUGAGCAUCA"}, "B2": {"name": "chr8:102207567:102207681:-|3pUTR|ENSG00000048392|unk|total|mutant (ssRNA)", "RNA": "GGGAGUUCUACAGUCCGACGAUCUAUUAAUUGCAAUGAUGUUGUAAUAAAAUACUCUCAUUUCCUUAAAAUAAUUGUGAUUCCCGGUCCCCGGAUCCCGAAUCCGAUCUUUGUAUUUUUAAUGCUCCGGGGAAGAAUAUAAGUCAACAGAGGAUUGAGCAUCA"}, "B3": {"name": "ENSG00000142634:stop:overlap|stop_codon|ENSG00000142634|stop_codon|NA|stop_codon (ssRNA)", "RNA": "GGGAGUUCUACAGUCCGACGAUCAGGCGGAGGAGAUGAAGCAGCGGAAAGCGGCCUUCAAGGAGCUGCAGUCCACCUUUAAGUAGCGGGGGCUGCAGCCGACCGCCCUGCUCCGGCCCCAGUGUGGUGGGCGAGGGUGGCGCACAACAGAGGAUUGAGCAUCA"}, "B4": {"name": "ENSG00000100154:stop:overlap|stop_codon|ENSG00000100154|stop_codon|NA|stop_codon (ssRNA)", "RNA": "GGGAGUUCUACAGUCCGACGAUCAGCCAGUGAAGGCAGGUGACACUUACCUCCACCAGGUGAUGCAGGCUGUGGUGAUAAACUAGAGUGUGAAGAGCUCAGAGUGCAGCCUCUGGCCUUGCCACUCACAAGCUGUAGGACACUCAACAGAGGAUUGAGCAUCA"}, "B5": {"name": "chr18:33333173:33333394:-|CDS|ENSG00000166960|control|control|control (ssRNA)", "RNA": "GGGAGUUCUACAGUCCGACGAUCACAUUUUGAAAAACAAAAGACAGAGUUAGAAGAAGCAAAUGCAAAGAUUCAAGCAGACAUAGACUACAUGAAUGAACAUGGCCCUCUACUGGACUCUAAGCAGAAUCAGGAACUUCAAGACAACAGAGGAUUGAGCAUCA"}, "B6": {"name": "chr3:142163631:142163732:-|3pUTR|ENSG00000175066|unk|total|mutant (ssRNA)", "RNA": "GGGAGUUCUACAGUCCGACGAUCCCCAAAGUGCUGGGAUUGCAGCCGUGAACCACUGCACCCAGCCAAUGGGUGUAAUUUCACCGGAAAUAAUUCUUUUUGUCAGAAUGUACUGAAUUGUAAUAUUAAUACCUGAAAAUUUGUCAACAGAGGAUUGAGCAUCA"}, "B7": {"name": "ENSG00000101596:stop:overlap|stop_codon|ENSG00000101596|stop_codon|NA|stop_codon (ssRNA)", "RNA": "GGGAGUUCUACAGUCCGACGAUCUUAGUUGUAAUAAAAUAAAAGAUAAUGACAAAGAAGAUGGCUGCUUCUAUUUCAGGUUAUAGUUGAAGUCCUGCCUAAUCAACCUGUGAAGUUAGUACCUAAAAUUAAACCACCUACACCCAACAGAGGAUUGAGCAUCA"}, "B8": {"name": "chr20:18487131:18487232:-|3pUTR|ENSG00000089050|msi1|FALSE|unique (ssRNA)", "RNA": "GGGAGUUCUACAGUCCGACGAUCAAAUAUAGUAACCAGUAACCACAGCUAGCUGUAAAAUUGAAAAUUCAGUUCAGUCAAACUAGCCAUAUUUCAAGUGCUCAACAGCCACUGGUGGCUAUUGGUUACCUUACUGACCAGCCACAACAGAGGAUUGAGCAUCA"}, "B9": {"name": "chr9:34635388:34635489:-|3pUTR|ENSG00000147955|msi1|total|mutant (ssRNA)", "RNA": "GGGAGUUCUACAGUCCGACGAUCGGGAUAUCCAUGCUUAUGUAUCCAAACACAGAGACCCAUGGGAACAAAUGAGACACAUACCGAUACUGAGACCUGUGUGUACAGCCGGACCAUGCACUCACACCCAUCUGGAGAGGGAGCCAACAGAGGAUUGAGCAUCA"}, "B10": {"name": "chr1:16124655:16124788:-|3pUTR|ENSG00000142627|msi1|total|mutant (ssRNA)", "RNA": "GGGAGUUCUACAGUCCGACGAUCAGACUGUGAACUUGACUGGGUGAGACCCAAAGCGGUCCCUGUCCCUCCCGUGCCUUCUUCCGACCCUCGGGCCCCAUCCUCAUCCCUGACUGGCCAAACCCUUGCUUUCCUGGGCCUUUGCAACAGAGGAUUGAGCAUCA"}, "B11": {"name": "ENSG00000070961:be:win_2401|CDS|ENSG00000070961|bound_else_gene|NA|bound_elsewhere_windowed (ssRNA)", "RNA": "GGGAGUUCUACAGUCCGACGAUCGAUGGCCCAGCACUAAAGAAAGCAGAUGUUGGAUUUGCAAUGGGUAUUGCUGGAACUGAUGUAGCUAAAGAAGCAUCCGAUAUUAUUCUCACAGAUGACAACUUUACAAGCAUUGUUAAACAACAGAGGAUUGAGCAUCA"}, "B12": {"name": "chr1:6592219:6592320:-|3pUTR|ENSG00000162413|unk|total|mutant (ssRNA)", "RNA": "GGGAGUUCUACAGUCCGACGAUCCCCAAAGCCGCCUUGGCUUGAGUUUUUGUCCUUGCCUCCUUUUCCGAGAAGAGGGCAUUCCGACUGCAUUUUCCUGGUUAAAGAAGGUUAAAGCAAAUGUUUAUUGCCUUUUCCCGUGAACAACAGAGGAUUGAGCAUCA"}, "B13": {"name": "ENSG00000168297:stop:overlap|stop_codon|ENSG00000168297|stop_codon|NA|stop_codon (ssRNA)", "RNA": "GGGAGUUCUACAGUCCGACGAUCCUGGGGCCAGCUCACCUCUCACGUCCCCGUCAUCGCCAACUCCACCCUCUACAUCAGGUUAGUGAUGGAGUAAAGUGACAUGCCACCUUCCUGUCCGCCAACAGGAGGAGCGGGCUGUGCCAACAGAGGAUUGAGCAUCA"}, "B14": {"name": "chr22:40826605:40826706:-|CDS|ENSG00000100380|unk|total|mutant (ssRNA)", "RNA": "GGGAGUUCUACAGUCCGACGAUCCACCAAAUUACAGGUCUAAAUAAGAGAUGGAAUUCCGGAUAAUAAACUUACUGACCCAGCCGGACACUUUUUAAAUACUAAUGAACCCUUUCUUUUCAGGAUCCAGAAGUUAUGGUGGCUCAACAGAGGAUUGAGCAUCA"}}, "note": "In all, about 5,800 sequences were measured (“enrichment r”: median about 0.68, highest 2% from about 11 on). A selection follows.", "data": [{"target": "T1, UNK ZnF1-6 (called full-length) (human, UniProt Q9C0B0 30-357)", "T1 sequence": "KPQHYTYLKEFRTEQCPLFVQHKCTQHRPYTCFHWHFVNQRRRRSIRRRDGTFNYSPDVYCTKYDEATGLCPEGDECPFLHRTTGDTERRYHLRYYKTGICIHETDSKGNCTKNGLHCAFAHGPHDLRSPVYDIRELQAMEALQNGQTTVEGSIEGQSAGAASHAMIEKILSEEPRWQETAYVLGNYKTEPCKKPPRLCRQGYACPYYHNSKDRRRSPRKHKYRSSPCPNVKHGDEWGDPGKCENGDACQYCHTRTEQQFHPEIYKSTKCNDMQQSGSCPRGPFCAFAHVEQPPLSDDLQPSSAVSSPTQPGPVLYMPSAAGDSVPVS", "assay": "nsRBNS (natural sequence RNA bind-n-seq); RBNS binding buffer (assumed for nsRBNS): 25 mM Tris pH 7.5, 150 mM KCl, 3 mM MgCl2, 0.01% Triton X-100, 500 ug/ml BSA, 20 U/ml SUPERase-In, 4 C; UNK is unkempt and MSI1 is Musashi-1; names of the RNAs are library labels; protein concentration not given here; high values mean tight binding", "units": {"binding signal": "enrichment R"}, "values": [{"binder": "B1", "binding signal": 0.539}, {"binder": "B2", "binding signal": 0.334}, {"binder": "B3", "binding signal": 1.43}, {"binder": "B4", "binding signal": 0.552}, {"binder": "B5", "binding signal": 0.467}, {"binder": "B6", "binding signal": 0.381}, {"binder": "B7", "binding signal": 1.46}, {"binder": "B8", "binding signal": 0.375}, {"binder": "B9", "binding signal": 0.886}, {"binder": "B10", "binding signal": 1.06}, {"binder": "B11", "binding signal": 0.531}, {"binder": "B12", "binding signal": 0.414}, {"binder": "B13", "binding signal": 1.05}, {"binder": "B14", "binding signal": 0.405}]}]}
